# In PubChem BioAssay AID1220 (Sanford-Burnham Center for Chemical Genomics, 2008):
# About 1,300 (0.68%) of roughly 190,000 compounds were called active. Rule as the data show it: active = inhibition above about 50%; inactive = the rest. The entries come from a sample that favours actives as a whole.
# Target: Mannose-6-phosphate isomerase (Homo sapiens) (UniProt P34949)
# Assay: human PMI inhibitors, high substrate, primary screen, biochemical, fluorescence intensity, high mannose 6-phosphate (AID 1220)
# Details: recombinant PMI enzyme, coupled fluorescence intensity; at 20 µM; hits give high values
# Mannose-6-phosphate isomerase (Homo sapiens), sequence (P34949 whole entry, looked up): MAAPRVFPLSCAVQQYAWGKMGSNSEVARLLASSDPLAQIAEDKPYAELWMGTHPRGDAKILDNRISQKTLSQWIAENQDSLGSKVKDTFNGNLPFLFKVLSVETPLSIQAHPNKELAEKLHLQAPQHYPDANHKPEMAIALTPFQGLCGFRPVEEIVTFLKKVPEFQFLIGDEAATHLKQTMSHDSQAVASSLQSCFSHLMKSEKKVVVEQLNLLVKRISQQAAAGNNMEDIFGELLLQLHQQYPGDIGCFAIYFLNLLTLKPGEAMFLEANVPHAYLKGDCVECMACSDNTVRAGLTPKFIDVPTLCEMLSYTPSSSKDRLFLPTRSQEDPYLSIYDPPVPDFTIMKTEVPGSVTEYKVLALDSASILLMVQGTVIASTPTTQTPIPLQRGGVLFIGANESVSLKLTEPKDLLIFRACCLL
row,Structure (SMILES),inhibition
1,Cc1ccc(N2CCN(C(=S)c3ccc(-c4cccc([N+](=O)[O-])c4)o3)CC2)cc1,26.5% (inactive)
2,CCN(CC)c1nc(N)c2c(N)nc3c(c2c1C#N)CC(c1ccccc1)O3 (configuration not stated),31.2% (inactive)
3,CCn1c2ccccc2c2cc(NC(=O)C(=O)N3CCOCC3)ccc21,50.2% (active)
4,Cc1ccc2ncccc2c1[N+](=O)[O-],9.7% (inactive)
5,O=C(C1CCN(c2nc3nonc3nc2N2CCCCC2)CC1)N1CCOCC1,14.3% (inactive)
6,c1cc2c3c(cccc3c1)C(N1CCCCCC1)=N2,12.7% (inactive)
7,O=C(COc1ccc([N+](=O)[O-])cc1)NCc1ccncc1,-2.2% (inactive)
8,COc1cc(/C=C(\C#N)c2nc3ccccc3s2)cc([N+](=O)[O-])c1O,71.2% (active)
9,Nc1nc(SCC(=O)NCCCO)nc2sc3c(c12)CCC3,57% (active)
10,COc1ccccc1NC(=O)NCC(=O)Nc1c(C)cccc1C,-13.9% (inactive)
11,Nc1ccc(-c2ccc(N)c([N+](=O)[O-])c2)cc1[N+](=O)[O-],-2.3% (inactive)
12,COCCNC(=O)/C(C#N)=C/c1cc(Br)c(O)c(OC)c1,15.5% (inactive)
13,O=C(CNC(=O)/C(=C\c1ccc(F)cc1)NC(=O)c1ccccc1)OCc1ccccc1,0.8% (inactive)
14,CN(CC(=O)Nc1ccc(F)cc1)c1ccc(S(=O)(=O)N2CCCC2)cn1,1.4% (inactive)
15,Cc1cccc(NC(c2ccc(O)cc2)c2ccc3ccc(C)nc3c2O)n1 (configuration not stated),8.7% (inactive)
16,Cc1cc(C)nc(NS(=O)(=O)c2ccc(Br)s2)c1,42.1% (inactive)
17,Nn1cnnc1N/N=C/c1cc([N+](=O)[O-])c(Cl)cc1Cl,-35.2% (inactive)
18,COc1cccc(=O)c2c(C)n(-c3cc(C)cc(C)c3)c(C)c12,29.9% (inactive)
19,CSc1ccccc1NC(=O)C(=O)c1c[nH]c2ccccc12,-2.7% (inactive)
20,CC(=O)Nc1ccc(S(=O)(=O)Oc2ccc3c(c2)C(C)=CC(C)(C)N3)cc1,29.5% (inactive)
21,Cc1ccc(-c2[nH]c(-c3ccccc3)nc2SCC(=O)NCC2CCCO2)cc1 (configuration not stated),3.3% (inactive)
22,COc1nc(OC)nc(N2CCC(C(=O)NC3CCCCCC3)CC2)n1,1.4% (inactive)
23,COc1ccc(CCNC(=O)c2ccc(SC)cc2OC)cc1,-1.4% (inactive)

row,Structure (SMILES),inhibition
1,OC1(c2cccs2)CN(c2ccccc2)C2=[N+]1CCCC2 (configuration not stated),-12% (inactive)
2,CC(C)C(NC(=O)c1ccccc1Cl)C(=O)OCc1nc2scc(-c3ccccc3Cl)c2c(=O)[nH]1 (configuration not stated),-15.4% (inactive)
3,COc1ccc([N+](=O)[O-])cc1COc1ccc2c(-c3ccccc3)cc(=O)oc2c1,-4.2% (inactive)
4,Cn1cnnc1SC/C(O)=C(\C#N)c1nc2ccccc2[nH]1,0.7% (inactive)
5,O=C(Cn1c2c(sc1=O)C1c3ccccc3OCC1CS2)Nc1ccc(Cl)cc1 (configuration not stated),8.7% (inactive)
6,NC(N)=N/N=C/c1ccc(OCc2ccccc2)cc1,1.2% (inactive)
7,O=c1[nH]snc1N1CCOCC1,-7.2% (inactive)
8,Cc1ccc(SCCC(=O)NCCSCc2ccccc2C)cc1,8.3% (inactive)
9,CN1C(=O)NC(c2ccccc2)C2=C1CN(c1ccc3ccccc3c1)C2=O (configuration not stated),9.4% (inactive)
10,COC(=O)N/N=C/c1cc(Cl)c(OCc2ccc(F)cc2)c(OC)c1,-6.1% (inactive)
11,O=C(N/N=C/c1ccc(Br)o1)c1ccc2c(c1)OCCO2,0% (inactive)
12,CCCCCCCCNc1nc(Cl)nc(NCCN2CCOCC2)n1,-7.1% (inactive)
13,Cc1cc(/C=C(\C#N)C(=O)NC2CCCCCC2)c(C)[nH]1,1.5% (inactive)
14,NC1=NC(=O)C(CC(=O)NCc2ccccc2)S1 (configuration not stated),-10.3% (inactive)
15,CCOC(=O)/C(C#N)=C1/C=CN(Cc2ccccc2)C=N1,1.1% (inactive)
16,Cc1[nH]c2ccccc2c1/C=N/NC(=O)Nc1ccccc1,-7.2% (inactive)
17,N#CC1=C(N)Oc2c(sc3ccccc23)C1c1ccco1 (configuration not stated),53.1% (active)
18,Cc1ccc(O)c(CNc2cccc3cccnc23)c1,63.8% (active)
19,COc1cc2c(C#N)c(N3CCN(c4ccccc4OC)CC3)nc(N)c2c(N)n1,54% (active)
20,Cc1cccc(N2CCN(C(=S)Nc3ccc4nc(N5CCN(C)CC5)cc(C)c4c3)CC2C)c1 (configuration not stated),17.5% (inactive)
21,CC(=O)N1C(=O)/C(=C2\SC(=S)N(NC(=O)c3ccc(O)cc3)C2=O)c2ccccc21,56.1% (active)
22,CC(=O)c1cccc(N(C(=O)CNC(=O)c2ccco2)C(C(=O)NCc2ccco2)c2ccccc2)c1 (configuration not stated),-1.4% (inactive)
23,COc1ccc2c(c1)Cc1sc(NC(=O)c3cccnc3)nc1-2,64.2% (active)

row,Structure (SMILES),inhibition
1,CCOC(=O)N1CCC(N2C(=O)c3ccccc3C2Nc2cc(Cl)c(OC)cc2OC)CC1 (configuration not stated),21.3% (inactive)
2,O=C(c1ccccc1)c1cccc(NC(=O)c2ccc(Br)o2)c1,6.2% (inactive)
3,COc1cccc(CNC(=O)c2nnn(-c3ccc(OC(F)(F)F)cc3)c2N)c1,-5.4% (inactive)
4,CCC(C)(C)n1nnnc1C(c1cc2cc(C)ccc2[nH]c1=O)N1CCCc2ccccc21 (configuration not stated),21.8% (inactive)
5,O=C(Nc1ccc2c(c1)CCC2)Nc1ccc2c(c1)OCO2,11% (inactive)
6,COc1ccc(-n2c(C)cc(/C=C/c3nc(O)c([N+](=O)[O-])c(=O)[nH]3)c2C)cc1,1.6% (inactive)
7,CC(=O)Nc1c(NC(=O)CC#N)[nH]c2c(c1=O)c(=O)n(C)c(=O)n2C,15.1% (inactive)
8,CCCc1cc(=O)oc2c(C)c3occ(C)c3cc12,2.8% (inactive)
9,COc1ccc(CN(Cc2cc3cc(OC)c(OC)cc3[nH]c2=O)C(=O)NC2CCCCC2)cc1,0.5% (inactive)
10,O=C(C1CCN(S(=O)(=O)N2CCC3(CC2)OCCO3)CC1)N1CCCCC1,11% (inactive)
11,CC1(C)CC(=O)/C(=C(\O)c2ccccc2)C(=NCCc2ccccc2)C1,-2.6% (inactive)
12,COc1ccc(C(=O)OCC(=O)N2C(C)CCCC2C)cc1[N+](=O)[O-] (configuration not stated),-0.8% (inactive)
13,O=C(O)c1[nH]c2ccccc2c1C=NCc1ccccc1Cl,-5% (inactive)
14,O=C(Nc1cccc2ccccc12)N1CCN(c2ncccn2)CC1,68.9% (active)
15,O=C(Cc1c[nH]c2ccccc12)NCc1ccco1,7.4% (inactive)
16,CSc1nc2sc3c(c2c(=O)n1C1CCCCC1)CCN(C)C3,10.7% (inactive)
17,COC(=O)C1=C(C)N(Cc2ccco2)C(=O)/C1=C\c1ccc(N(C)C)cc1,19.7% (inactive)
18,CCN1CCc2c(C#N)c(NCc3ccccc3)nc(N(CC)CC)c2C1,0.8% (inactive)
19,CCOC(=O)c1ccc(N2C(=O)CC(N3CCOCC3)C2=O)cc1 (configuration not stated),-0.3% (inactive)
20,O=C(Cc1c[nH]c2ccccc12)NCc1ccccc1F,7.1% (inactive)
21,O=c1c2ccccc2ncn1Cc1cccc2ccccc12,7.1% (inactive)
